In PubChem BioAssay AID624261 (National Center for Advancing Translational Sciences (NCATS), 2012):
The list shows a part of the results. Activity calls are given as the source filed them. Calls follow the shape of the full dose curve.

The molecules below were run against Glutaminase kidney isoform, mitochondrial (Homo sapiens) (UniProt O94925) (assay: qHTS for Inhibitors of Glutaminase (GLS): Hit Confirmation). Details: biochemical glutaminase enzyme inhibition assay.
Excerpt: Glutaminase (GLS) catalyzes the hydrolysis of glutamine into glutamate and ammonia. It plays a critical role in glutaminolysis, which is an important energy source for proliferating cells. It was shown that c-Myc, an oncogenic transcription factor known to regulate microRNAs and to stimulate cell proliferation, increases glutamine metabolism by stimulating the expression of GLS via direct suppression of miR23a and miR23b.
GLS is also thought to play a pathogenic role on HAD using a human HIV-1 infected macrophage system. […] GLS inhibition limits glutamate release and provides neuroprotection against HIV-1 infected macrophages.
The overall goal of this project is to identify small molecule inhibitors of GLS through quantitative high throughput screening (qHTS) of the MLSMR. A validated potent and selective inhibitor can be used as a tool molecule to further study the pharmacology of its target as well as explore its potential therapeutic application in cancer and inflammatory neurological disorders, such as HIV1-associated dementia (HAD) and multiple sclerosis. This is the hit confirmation in the primary assay data. […]
Three 3 uL of hKGA is dispensed into black well 1536-well plates in 45 mM KH2PO4 (pH 8.2), 0.02% Tween-20. […] Plate is centrifuged for 25 sec before an initial fluorescence read is obtained on the ViewLux, after 30 min of RT incubation, the final read is taken on the ViewLux.

Glutaminase kidney isoform, mitochondrial (Homo sapiens), sequence (O94925 whole entry, looked up, canonical isoform): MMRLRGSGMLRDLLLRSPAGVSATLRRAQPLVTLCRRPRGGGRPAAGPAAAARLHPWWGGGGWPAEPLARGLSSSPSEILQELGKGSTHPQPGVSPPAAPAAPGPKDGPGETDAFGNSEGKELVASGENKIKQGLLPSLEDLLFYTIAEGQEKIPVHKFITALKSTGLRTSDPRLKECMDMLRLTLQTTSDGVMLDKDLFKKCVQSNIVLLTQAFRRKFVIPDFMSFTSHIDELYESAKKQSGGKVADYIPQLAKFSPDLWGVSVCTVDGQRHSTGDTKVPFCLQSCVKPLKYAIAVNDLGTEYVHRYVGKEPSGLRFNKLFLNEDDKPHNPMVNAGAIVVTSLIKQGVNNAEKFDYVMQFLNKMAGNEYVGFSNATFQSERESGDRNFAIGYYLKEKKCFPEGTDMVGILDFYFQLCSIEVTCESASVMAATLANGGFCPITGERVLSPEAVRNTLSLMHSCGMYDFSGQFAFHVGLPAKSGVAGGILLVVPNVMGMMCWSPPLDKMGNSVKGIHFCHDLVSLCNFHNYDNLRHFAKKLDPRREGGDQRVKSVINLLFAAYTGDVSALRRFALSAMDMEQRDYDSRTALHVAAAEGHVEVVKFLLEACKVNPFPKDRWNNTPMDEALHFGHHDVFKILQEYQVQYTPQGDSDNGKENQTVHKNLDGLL

SMILES | Potency
COc1cc(OC)c(S(=O)(=O)Nc2ccccc2C(=O)O)cc1S(=O)(=O)Nc1ccccc1C(=O)O | 5.8 µM (active)
